Assay [1] in a line: qHTS assay to identify aromatase inhibitors - cell viability counter screen (AID 743084).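 Also: cells stimulated with testosterone during compound exposure; nearly all actives have a fitted effect of over 55% in size.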 Background: In qHTS, concentration-response curves come from the screen itself.
The target in assay [2] is Aryl hydrocarbon receptor (Homo sapiens) (UniProt P35869). In words: qHTS assay to identify small molecule that activate the aryl hydrocarbon receptor (AhR) signaling pathway (AID 743085).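 Also: HG2L7.5c1 human HepG2 liver cells with stably integrated DRE-driven firefly reporter; series mostly up to about 70 µM; nearly all actives have a fitted effect of over 15% in size.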 Summed up: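 HepG2 cells stably carrying a 20-DRE firefly luciferase reporter (HG2L7.5c1) treated with compound for 24 hr at 37C. Luciferase read by ONE-Glo luminescence, with CellTiter-Fluor viability read first.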

A short description of assay [3]: qHTS assay to identify small molecule that activate the aryl hydrocarbon receptor (AhR) signaling pathway - cell viability counter screen (AID 743086). Also: series mostly up to about 70 µM; nearly all actives have a fitted effect of over 45% in size. The method, boiled down: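 HepG2-AhR-luc (HG2L7.5c1) cells, 4000/well, were preincubated 5 h at 37C, exposed to compound in qHTS format for 24 hr at 37C, then given CellTiter-Fluor for 30 min; viability was read as fluorescence in the reporter wells.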

The target in assay [4] is Peroxisome proliferator-activated receptor gamma (Homo sapiens) (UniProt P37231). In words: qHTS assay to identify small molecule agonists of the peroxisome proliferator-activated receptor gamma (PPARg) signaling pathway (AID 743094; active = well fitted activation curve with a large enough effect in the signal ratio in the repeat runs, not every such curve was filed as active; the % refers to the signal ratio). Summed up: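 Stably transfected HEK293H cells (GeneBLAzer PPARg UAS-bla) were incubated with test substances for 17 h at 37C after a 5 h pre-incubation; beta-lactamase activity was then detected by FRET substrate fluorescence.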

The target is the same in assay [5]. In words: qHTS assay to identify small molecule antagonists of the peroxisome proliferator-activated receptor gamma (PPARg) signaling pathway (AID 743191; calls by dose curve; also: series mostly up to about 63 µM; nearly all actives have a fitted effect of over 30% in size). Summed up:
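GeneBLAzer PPARg UAS-bla HEK293H cells carrying a UAS-driven beta-lactamase reporter were plated at 3000 cells/well, preincubated 5 h at 37C, then given compound for 17 h at 37C; LiveBLAzer B/G FRET substrate was read after 1 h at room temperature.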

Assay [6] is described as follows: qHTS assay to identify small molecule antagonists of the peroxisome proliferator-activated receptor gamma (PPARg) signaling pathway - cell viability counter screen (AID 743194). Also: nearly all actives have a fitted effect of over 55% in size. Summed up:
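PPARg-UAS-bla HEK293H cells were plated, rested 5 h at 37 C, then treated with compounds plus rosiglitazone (50 nM final) for 17 h at 37 C; viability was then read by CellTiter-Glo luminescence after 30 min at room temperature.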

Assay [7] in a line: qHTS assay for small molecule agonists of the antioxidant response element (ARE) signaling pathway (AID 743202; active = well fitted activation curve with a large enough effect in the signal ratio in the repeat runs, not every such curve was filed as active; the % refers to the signal ratio; also: potency is read from the fitted curve at half-maximal effect). The method, boiled down:
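Read-out: LiveBLAzer B/G FRET substrate fluorescence after 2 h at room temperature, following 16 h compound treatment at 37 C of HepG2 cells carrying an ARE-driven beta-lactamase reporter.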

Assay [8] in a line: qHTS assay for small molecule agonists of the antioxidant response element (ARE) signaling pathway - cell viability counter screen (AID 743203; calls by dose curve; also: nearly all actives have a fitted effect of over 55% in size). The method, boiled down:
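Cells (ARE-bla HepG2, 2,000/well) receive DMSO-dissolved compounds after a 5 hrs rest. Plates incubate 16 hrs at 37C/5% CO2. CellTiter-Glo luminescence is then recorded after 30 min at room temperature.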

Assay [9] in a line: qHTS assay for small molecule activators of the heat shock response signaling pathway - cell viability counter screen (AID 743209). Also: nearly all actives have a fitted effect of over 50% in size. The method, boiled down:
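Quantitative HTS format, Tox21 10K library. HeLa cells carrying an HSE-driven beta-lactamase reporter were treated 5 h at 37 C, then assessed for viability by CellTiter-Glo luminescence.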

Assay [10] in a line: qHTS assay for small molecule activators of the heat shock response signaling pathway (AID 743210; active = well fitted activation curve with a large enough effect in the signal ratio in the repeat runs, with a control signal flat, not every such curve was filed as active; the % refers to the signal ratio; also: series mostly up to about 63 µM). The method, boiled down: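 HSE-bla HeLa cells (beta-lactamase reporter under heat shock response elements) were exposed to compounds for 5 h at 37 C, then loaded with LiveBLAzer B/G FRET substrate for 2.5 h at room temperature before fluorescence reading.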
Assay [11] in a line: qHTS assay to identify small molecule agonists of the peroxisome proliferator-activated receptor delta (PPARd) signaling pathway - cell viability counter screen (AID 743211). Also: nearly all actives have a fitted effect of over 55% in size. The method, boiled down: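 PPARd-bla HEK293H cells (3000/well) were pre-incubated 5 h at 37 C, then exposed to compound for 17 h at 37 C. After 2 h with LiveBLAzer substrate, CellTiter-Glo was added to the same wells; luminescence read after 30 min at room temperature.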

Assay [12] deals with Peroxisome proliferator-activated receptor delta (Homo sapiens) (UniProt Q03181). In words: qHTS assay to identify small molecule agonists of the peroxisome proliferator-activated receptor delta (PPARd) signaling pathway (AID 743212; calls by dose curve). Summed up: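 GeneBLAzer PPARd UAS-bla HEK293H cells (beta-lactamase reporter under UAS control), plated and rested 5 h at 37 C, then exposed to compounds in DMSO at 37 C; LiveBLAzer B/G FRET substrate added, 2 h room temperature, fluorescence read.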

The nature of assay [13]: qHTS assay to identify small molecule antagonists of the peroxisome proliferator-activated receptor delta (PPARd) signaling pathway - cell viability counter screen (AID 743213). Also: nearly all actives have a fitted effect of over 50% in size. Summed up:
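In this counter screen, HEK293H cells carrying a UAS-beta-lactamase reporter are co-treated with test compounds and 300 nM L165041 (final) for 17 h at 37 C; cell viability is quantified by CellTiter-Glo luminescence.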

Assay [14] has as its target Bile acid receptor (Homo sapiens) (UniProt Q96RI1). Put plainly: qHTS assay to identify small molecule antagonists of the farnesoid-X-receptor (FXR) signaling pathway (AID 743217; active = well fitted inhibition curve with a large enough effect in the signal ratio in the repeat runs, not every such curve was filed as active; the % refers to the signal ratio). The method, boiled down: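 Beta-lactamase reporter under UAS control in HEK 293T cells; compound exposure 16 h at 37 °C in the presence of chenodeoxycholic acid (50 uM final); signal from B/G FRET substrate after 2 h at room temperature.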

Assay [15] in a line: qHTS assay to identify small molecule agonists of the farnesoid-X-receptor (FXR) signaling pathway - cell viability counter screen (AID 743218). Also: nearly all actives have a fitted effect of over 45% in size. The method, boiled down:
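In GeneBLAzer FXR-UAS-bla HEK 293T cells, compounds act for 16 h at 37 C. Cell viability is then scored in the reporter wells by CellTiter-Glo, 30 min at RT, luminescence.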

Assay [16] deals with Bile acid receptor (Homo sapiens) (UniProt Q96RI1). In words: qHTS assay to identify small molecule agonists of the farnesoid-X-receptor (FXR) signaling pathway (AID 743220; active = well fitted activation curve with a large enough effect in the signal ratio in the repeat runs, not every such curve was filed as active; the % refers to the signal ratio). The method, boiled down:
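Beta-lactamase reporter under UAS control in GeneBLAzer FXR HEK 293T cells (5000/well) measured with LiveBLAzer FRET substrate after 2 h at room temperature. Compound exposure lasted 16 h at 37C.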

A short description of assay [17]: qHTS assay to identify small molecule antagonists of the farnesoid-X-receptor (FXR) signaling pathway - cell viability counter screen (AID 743221; active = well fitted cell-killing curve with a large enough effect in the repeat runs, not every such curve was filed as active; also: nearly all actives have a fitted effect of over 50% in size). The method, boiled down:
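GeneBLAzer FXR-UAS-bla HEK 293T cells, compound plus chenodeoxycholic acid (50 uM final), 16 h at 37 C. CellTiter-Glo added to the same wells after the beta-lactamase read; luminescence read after 30 min at room temperature as viability.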

In assay [18] the target is Peroxisome proliferator-activated receptor delta (Homo sapiens) (UniProt Q03181). Put plainly: qHTS assay to identify small molecule antagonists of the peroxisome proliferator-activated receptor delta (PPARd) signaling pathway (AID 743215; active = well fitted inhibition curve with a large enough effect in the signal ratio in the repeat runs, not every such curve was filed as active; the % refers to the signal ratio;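 also: cells stimulated with agonist L165041 at 300 nM final during compound exposure; series mostly up to about 62 µM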). Summed up: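 Antagonist-mode beta-lactamase reporter screen: HEK293H cells with UAS-bla under PPARd control, stimulated by 300 nM L165041 (final) alongside test compound for 17 h at 37 C, then FRET fluorescence after 2 h substrate incubation.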

Assay [19] deals with Vitamin D3 receptor (Homo sapiens) (UniProt P11473). Put plainly: qHTS assay to identify small molecule agonists of the vitamin D receptor (VDR) signaling pathway (AID 743222; calls by dose curve). The method, boiled down:
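Agonist activity measured in VDR-bla reporter cells. Exposure 16 h, 37C, 5% CO2; detection by B/G FRET substrate, 2 h RT.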

Assay [20] shares this target. In words: qHTS assay to identify small molecule antagonists of the vitamin D receptor (VDR) signaling pathway (AID 743223; active = well fitted inhibition curve with a large enough effect in the signal ratio in the repeat runs, not every such curve was filed as active; the % refers to the signal ratio). The method, boiled down:
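VDR-bla cells were treated with compound plus 3 nM final 1alpha,25-dihydroxyvitamin D3 for 16 h at 37C. Beta-lactamase reporter read by B/G FRET substrate fluorescence after 2 h at room temperature. qHTS format.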

Each structure is given as a SMILES string. Inconclusive results are not listed. The source made the active and inactive calls. Unless noted, calls follow the shape of the dose curve; as a rule, active = well fitted curve in the direction sought with a large enough effect in the repeat runs; inconclusive = weak or mixed curves; inactive = no such curve, though single readings can be large; an effect the other way counts as inactive or inconclusive.

Chain of Peroxisome proliferator-activated receptor delta (Homo sapiens) (Q03181 whole entry, looked up): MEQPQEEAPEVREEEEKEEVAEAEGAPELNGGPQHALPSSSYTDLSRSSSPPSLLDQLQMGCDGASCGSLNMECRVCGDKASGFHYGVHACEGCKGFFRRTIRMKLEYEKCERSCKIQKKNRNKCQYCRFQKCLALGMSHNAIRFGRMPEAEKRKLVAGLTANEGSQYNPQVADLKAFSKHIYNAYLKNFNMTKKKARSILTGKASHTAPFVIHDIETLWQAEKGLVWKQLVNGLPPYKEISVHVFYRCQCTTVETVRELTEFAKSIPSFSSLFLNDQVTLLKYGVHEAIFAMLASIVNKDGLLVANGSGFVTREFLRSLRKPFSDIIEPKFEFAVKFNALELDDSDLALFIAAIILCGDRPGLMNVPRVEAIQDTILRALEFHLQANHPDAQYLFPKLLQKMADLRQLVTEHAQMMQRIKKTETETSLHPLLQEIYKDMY
Chain of Bile acid receptor (Homo sapiens) (Q96RI1 whole entry, looked up): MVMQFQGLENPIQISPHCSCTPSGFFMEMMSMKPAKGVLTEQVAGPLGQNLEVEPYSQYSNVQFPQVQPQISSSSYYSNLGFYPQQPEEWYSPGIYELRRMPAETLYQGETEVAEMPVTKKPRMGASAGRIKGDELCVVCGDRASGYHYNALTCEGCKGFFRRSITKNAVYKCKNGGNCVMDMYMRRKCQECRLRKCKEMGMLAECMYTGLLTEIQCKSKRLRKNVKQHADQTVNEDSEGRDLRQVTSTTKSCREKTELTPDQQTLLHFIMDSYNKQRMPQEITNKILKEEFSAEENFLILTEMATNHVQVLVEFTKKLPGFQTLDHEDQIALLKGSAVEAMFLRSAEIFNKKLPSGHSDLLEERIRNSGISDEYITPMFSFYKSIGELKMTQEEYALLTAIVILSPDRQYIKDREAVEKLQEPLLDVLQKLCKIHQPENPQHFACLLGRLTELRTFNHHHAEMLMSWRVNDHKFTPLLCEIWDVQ
Chain of Vitamin D3 receptor (Homo sapiens) (P11473 whole entry, looked up): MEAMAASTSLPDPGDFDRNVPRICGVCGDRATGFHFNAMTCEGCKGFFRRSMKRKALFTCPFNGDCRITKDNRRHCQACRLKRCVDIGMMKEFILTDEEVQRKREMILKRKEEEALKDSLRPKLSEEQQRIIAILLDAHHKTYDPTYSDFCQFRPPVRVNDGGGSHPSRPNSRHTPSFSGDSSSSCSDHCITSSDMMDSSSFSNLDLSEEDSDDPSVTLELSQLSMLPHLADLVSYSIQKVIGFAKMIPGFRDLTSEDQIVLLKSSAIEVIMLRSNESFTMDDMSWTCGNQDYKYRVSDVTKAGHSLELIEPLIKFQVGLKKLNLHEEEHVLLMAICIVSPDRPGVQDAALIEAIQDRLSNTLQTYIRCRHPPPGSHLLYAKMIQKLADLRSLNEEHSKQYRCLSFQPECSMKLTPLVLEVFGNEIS
Chain of Peroxisome proliferator-activated receptor gamma (Homo sapiens) (P37231 whole entry, looked up): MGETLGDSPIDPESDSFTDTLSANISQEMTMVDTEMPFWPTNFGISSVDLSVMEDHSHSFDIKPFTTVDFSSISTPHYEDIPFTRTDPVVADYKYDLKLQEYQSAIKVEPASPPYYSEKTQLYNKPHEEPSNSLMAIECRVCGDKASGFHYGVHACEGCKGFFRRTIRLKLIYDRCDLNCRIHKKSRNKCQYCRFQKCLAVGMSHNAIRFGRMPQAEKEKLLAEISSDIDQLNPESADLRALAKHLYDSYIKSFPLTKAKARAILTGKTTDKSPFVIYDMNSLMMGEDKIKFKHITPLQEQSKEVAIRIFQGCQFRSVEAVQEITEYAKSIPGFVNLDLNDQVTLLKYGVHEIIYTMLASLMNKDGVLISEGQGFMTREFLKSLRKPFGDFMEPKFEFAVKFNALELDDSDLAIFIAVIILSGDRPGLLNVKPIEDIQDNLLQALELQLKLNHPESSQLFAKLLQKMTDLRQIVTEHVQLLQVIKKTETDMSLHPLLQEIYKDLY
Chain of Aryl hydrocarbon receptor (Homo sapiens) (P35869 whole entry, looked up): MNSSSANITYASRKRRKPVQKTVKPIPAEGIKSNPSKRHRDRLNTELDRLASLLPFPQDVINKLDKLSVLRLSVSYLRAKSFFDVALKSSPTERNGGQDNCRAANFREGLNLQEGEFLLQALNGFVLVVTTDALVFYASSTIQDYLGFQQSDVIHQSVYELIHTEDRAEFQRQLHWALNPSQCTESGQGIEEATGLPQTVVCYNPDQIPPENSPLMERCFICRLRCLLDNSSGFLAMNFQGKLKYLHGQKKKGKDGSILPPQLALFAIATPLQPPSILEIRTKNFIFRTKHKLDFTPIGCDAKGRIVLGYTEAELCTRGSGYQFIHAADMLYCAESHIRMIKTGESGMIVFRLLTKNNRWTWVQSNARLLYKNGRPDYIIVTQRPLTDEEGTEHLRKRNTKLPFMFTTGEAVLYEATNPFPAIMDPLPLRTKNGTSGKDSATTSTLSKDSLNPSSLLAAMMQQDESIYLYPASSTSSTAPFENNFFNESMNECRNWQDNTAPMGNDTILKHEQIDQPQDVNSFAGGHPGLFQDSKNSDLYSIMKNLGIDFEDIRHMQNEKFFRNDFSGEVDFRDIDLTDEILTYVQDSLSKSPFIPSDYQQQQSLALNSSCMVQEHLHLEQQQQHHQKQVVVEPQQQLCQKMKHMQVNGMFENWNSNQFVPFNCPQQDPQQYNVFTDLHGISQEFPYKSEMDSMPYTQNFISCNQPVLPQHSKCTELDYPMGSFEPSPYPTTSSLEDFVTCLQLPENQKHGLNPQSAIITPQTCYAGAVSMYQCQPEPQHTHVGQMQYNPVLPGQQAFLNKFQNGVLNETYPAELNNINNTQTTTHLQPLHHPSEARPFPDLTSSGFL

For the molecule `Cc1cc(C(C)(C)C)cc(C)c1CC1=NCCN1`, the Potency entry in assay [1], in assay [2], in [3], in assay [4], in assay [5] and in assay [6] was “inactive” in each case. Besides, the Potency entry in assay [7], in assay [8], in assay [9], in assay [10], in assay [11] and in assay [12] was “inactive” in each case. For the same molecule, the Potency result in [13], in [14], in assay [15], in assay [16] and in assay [17] was “inactive” in each case.

As to `COc1cc(C)ccc1O`, the Potency entry in assay [1], in [2], in assay [3], in [4], in assay [5] and in assay [6] was “inactive” in each case. For the same molecule, the Potency result in assay [7], in [8], in assay [10], in [11], in assay [12] and in [18] was “inactive” throughout. Also, the Potency entry in assay [15], in [17], in assay [19] and in assay [20] was “inactive” in each case.

On to `c1ccc(SSc2ccccc2)cc1`, for which the Potency entry in [1], in assay [2], in assay [3], in [4], in assay [5] and in assay [6] was “inactive” each time. Besides, the Potency result in [7], in [8], in assay [9], in assay [11], in assay [13] and in [18] was “inactive” in each case. Further, the Potency result in assay [17] and in assay [19] was “inactive” throughout.

Regarding `O=C(/C=C/c1ccccc1)OC/C=C/c1ccccc1`, the Potency entry in assay [1], in assay [2], in assay [3], in assay [4], in assay [5] and in assay [6] was “inactive” in each case. For the same molecule, the Potency result in [8], in assay [9], in assay [11], in [12], in assay [13] and in assay [18] was “inactive” in each case. Also, the Potency entry in assay [16], in assay [17], in assay [19] and in [20] was “inactive” each time.

Regarding `Cc1ccc(C(C)C)cc2c(C)ccc1-2`, the Potency entry in assay [1], in assay [2], in [3], in [4], in [5] and in [6] was “inactive” throughout. Besides, the Potency result in assay [8], in assay [10], in assay [13], in [15], in [16] and in [17] was “inactive” throughout. The Potency result in assay [19] and in assay [20] was “inactive” in each case.

As for `Nc1ccc(Oc2ccc(Cl)cc2)cc1`, the Potency result in assay [1], in [2], in assay [3], in assay [4], in assay [5] and in assay [6] was “inactive” in each case. Further, the Potency entry in [8], in assay [9], in [12], in [13], in [18] and in [14] was “inactive” each time. The Potency result in assay [15], in [16], in assay [17] and in assay [20] was “inactive” each time.

In the case of `CCOc1ccc2ccccc2c1C(=O)N[C@@H]1C(=O)N2[C@@H]1SC(C)(C)[C@@H]2C(=O)O`, the Potency result in assay [1], in assay [2], in assay [3], in assay [4], in [6] and in assay [8] was “inactive” in each case. Moreover, the Potency entry in [9], in assay [11], in assay [12], in [18], in assay [15] and in assay [16] was “inactive” throughout. The Potency result in assay [17], in assay [19] and in [20] was “inactive” throughout. Besides, the Potency in assay [7] is 4.73 µM (active).

As to `O=C1C(c2[nH]c3ccc(S(=O)(=O)O)cc3c2O)=Nc2ccc(S(=O)(=O)O)cc21`, the Potency result in assay [1], in assay [2], in assay [3], in [4], in assay [5] and in assay [8] was “inactive” in each case. The Potency result in [9], in assay [11], in assay [12], in [13], in assay [18] and in assay [15] was “inactive” throughout. For the same molecule, the Potency result in assay [17], in assay [19] and in assay [20] was “inactive” throughout.

As for `OC1CCCc2ccccc21` (stereo not drawn), the Potency entry in assay [1], in assay [2], in [3], in [4], in [5] and in [7] was “inactive” in each case. The Potency result in assay [8], in assay [9], in [11], in assay [13], in assay [15] and in assay [17] was “inactive” throughout. In addition, the Potency result in assay [19] and in assay [20] was “inactive” throughout.
